These results are taken from PubChem BioAssay (NCI).

Compounds without any hit were thinned out: in the full panel of roughly 83,000, 20% have a hit.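 Plates (96-well) were seeded with cells, treated with compound at one concentration, and incubated for 48 hours before percent growth was determined.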 Values without a mark were called inactive. Rule for the calls: active = growth percent below 10; inactive = the rest.

This assay concerns U251 CNS. As to the kind of experiment: NCI-60 one-dose screen, 48 h (100 = growth as untreated, 0 = no growth, -100 = all killed). The conditions noted are these: 10 µM unless noted.
For the compound `CC1CC(C)S(=O)(=O)C1` (configuration not stated), the growth is 88.5%.

For the compound `Nc1c(Br)cc(O)c2c1C(=O)c1ccccc1C2=O`, the growth was 92%.

On to `NC(CO)(CO)c1ccccc1`, for which the growth is 97.3%.

For `CC(C)N1CC(=O)N2CSCC2C1=O` (configuration not stated), the growth is 105%.

With `CCNC(=O)OCCc1c2ccccc2nc2ccccc12`, the growth was 97%.

Take `CCN(CC)CCN1CNC(=S)NC1`: the growth is 105%.

`Oc1cc(O)c2c(c1)O[C@H](c1ccc(O)c(O)c1)[C@@H](O)C2`: the growth is 97.9%.

On to `CN1CCN(C(=S)S)CC1`, for which the growth is 102%.

In the case of `O=c1[nH]c(=O)c2cc(Cl)cc(Cl)c2[nH]1`, the growth was 103%.

For the compound `CCOP(=O)(NC(c1ccccc1)c1ccccc1)OCC`, the growth is 105%.

Take `Cc1ccc2nc(N)nnc2c1`: the growth is 111%.

Turning to `NC(=S)N/N=C/c1ccc(Cl)cc1`, the growth was 99.7%.

Take `CC(=O)C1C(=O)C(=O)N(c2ccc(Cl)c(Cl)c2)C1=O` (configuration not stated): the growth is 101%.

Turning to `CN1CCCN(C(c2ccccc2)c2ccc(Cl)cc2)CC1` (configuration not stated), the growth was 97.2%.

Take `c1ccc(-c2ccc3ccccc3c2)cc1`: the growth is 92.7%.

`CCOC(=O)C(C#N)=C1CCN(C)CC1`: the growth was 104%.

As to `Ic1cccs1`, the growth is 96.3%.

Regarding `O=C(O)c1cccc(-n2ncc(Cl)c(Cl)c2=O)c1`, the growth is 101%.

Consider `CCCCn1cnc2c(=O)[nH]cnc21`, for which the growth is 109%.

For the compound `CC(=O)N(C(C)=O)c1ccc(C)cc1`, the growth was 97.6%.

Turning to `CCNCC(C)(C)O`, the growth is 104%.

For `COc1cc(C(=O)NC(=S)NCc2ccncc2)cc(OC)c1OC`, the growth is 98.7%.
